A selection: hits, their analogues and other compounds. The true share with any hit is near 3.8%.
ATXN2 expr inh = inhibitors of ATXN2 expression; 360,000 compounds, 0.72% hits; Potency, µM (highest dose often 57 µM), actives largely listed as inhibitors; AID 1745845; HEK-293 ATXN2-luciferase reporter, luminescence, 24 h; note: nearly all actives have a fitted effect of over 55% in size
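ATXN2-luciferase reporter cells (luciferase flanked by upstream and downstream ATXN2 gene portions) were treated 24 h at 37 °C with compounds at up to 57 uM. SteadyGlo luminescence gave expression; GF-AFC fluorescence gave viability.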
S2 tox = reduces viability in counter-screen for ATXN expression inhibitors; S2 cells (HEK-293 line with an ATXN2-luciferase reporter) viability, CellTiter-Fluor protease fluorescence, 24 h; Potency, µM (doses to about 56.7 µM), actives largely listed as cytotoxic; 400,000 compounds, 0.49% hits; AID 651635; note: nearly all actives have a fitted effect of over 40% in size
Nrf2 inh = blocks Nrf2 signaling | A549 ARE-Fluc reporter, luciferase luminescence, 18-24 h | Potency, µM (highest dose often 46 µM), most hits filed as inhibitors | 360,000 compounds, 2.1% hits | AID 504444; note: nearly all actives have a fitted effect of over 60% in size
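Reporter: ARE-Fluc in A549. Exposure: 18-24 h, 37 °C, 5% CO2, 5% FBS OPTI-MEM. Readouts: fluorescent cytotoxicity (CellTiter-Fluor), then luminescent Nrf2 signal after BugLite.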
A549 tox = kills or reduces viability of A549 cells in Nrf2 counter-screen; A549 ARE-Fluc cells, CellTiter-Fluor viability, 18-24 h; Potency, µM (titrated, usually from 46 µM), actives largely listed as inhibitors; 390,000 compounds, 0.16% hits; AID 504648
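A549 ARE-Fluc cells in 5% FBS OPTI-MEM, 5000 cells/well, rested 2 h then exposed to compounds in concentration-response for 18-24 h at 37 °C. Viability by CellTiter-Fluor fluorescence (Ex 405/Em 525) after 30 min; luciferase luminescence (BugLite, 15 min, RT) read afterwards.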
TGFb inhibitor = blocks TGF-b signaling. HepG2 CAGA-GFP TGF-b/SMAD3 reporter, GFP fluorescence, 18 h; TGF-beta stimulated, 500 pg/mL final. Potency, µM (series often up to 46.1 µM), actives largely listed as inhibitors. 410,000 compounds, 1.2% hits. AID 588855; note: nearly all actives have a fitted effect of over 65% in size
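HEPG2 CAGA-GFP cells (1000/well, DMEM with 1% FBS) were pre-incubated 2 h at 37 degrees C, given compound by pin tool, then stimulated with TGF-beta at 500 pg/mL final for 18 h before per-cell GFP fluorescence imaging.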
HepG2 viability = counter-screen for TGF-b inhibitors: cytotoxicity in HepG2 cells; HepG2 CAGA-GFP viability, ATP luminescence, 18 h; Potency, µM (titrated, usually from 46.1 µM), usual class: cytotoxic; 410,000 compounds, 0.76% hits
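HepG2 CAGA-GFP cells (1000/well, DMEM with 1% FBS) received compound, then TGF-beta at 500 pg/mL final, and were incubated 18 hours at 37 degrees C. Viability was read by CellTiter-Glo luminescence. Media-only wells were set as complete cell-killing and DMSO as no toxicity.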
Hits are given with their value; n = inactive; u = inconclusive; x = not tested or not shown; ! = a repeat was not active; [ ] = another dose, or the depositor's remark. Calls come from the whole dose curve; as a rule, active = well fitted curve in the direction sought with a large enough effect; inconclusive = small, poorly fitted or top-dose-only effect, or another doubt; inactive = no such curve, though single readings can be large; an effect the other way counts as inactive or inconclusive.

SMILES	ATXN2 expr inh	S2 tox	Nrf2 inh	A549 tox	TGFb inhibitor	HepG2 viability
C=C1C(=O)C23C(O)C1CCC2C12CCCC(C)(COC(C)=O)C1C(O)C3(O)OC2 (stereo unspecified)	u	7.1µM	9.2µM	18µM	2µM	3.2µM
O=C(CSc1nnc(NC(=O)c2ccc(F)cc2F)s1)NC1CCCC1	n	n	n	n	n	n
CSc1ncccc1C(=O)Nc1nc2ccc(Oc3ccccc3)cc2s1	x	n	10µM	n	u	n
Cc1cccc(C(=O)Nc2ccc(C(=O)OCc3cc(=O)n4nc(CC(C)C)sc4n3)cc2)c1	x	x	x	n	n	n
COc1ccc(N(CC(=O)NCCSCc2ccccc2Cl)S(C)(=O)=O)cc1Cl	n	n	n	n	n	n
CCC1CCCCN1S(=O)(=O)c1ccc(NC(=O)c2nc(SC)ncc2Cl)cc1 (stereo unspecified)	n	u	u	n	u	n
Nc1nc(SCC(=O)Nc2cccc(Oc3ccccc3)c2)n[nH]1	x	n	16µM	n	n	n
CC(C)N1CCN(c2ccc(OC[C@H]3CO[C@](Cn4cncn4)(c4ccc(Cl)cc4Cl)O3)cc2)CC1	u	u	n	n	u	13µM
OCCNc1ncnc2c1c(-c1ccccc1)c(-c1ccccc1)n2Cc1ccco1	n	n	n	n	n	n
COc1ccc(-c2nc(-c3ccncc3)no2)cc1	x	n	u	n	n	n
CCCCCCCCN1[C@@H](CC(=O)O)c2cc(C(F)(F)F)ccc2S1(=O)=O	n	n	n	n	11µM	n
COc1ccc(C)cc1-n1nnnc1SCc1nc(N)nc(N(C)C)n1	n	n	x	x	11µM	n
CN(C)c1ccc2nc3ccc(=[N+](C)C)cc-3sc2c1	7.9µM!	25µM!	12µM	u	10µM	7.9µM!
COc1cccc2c1C(=O)c1c(O)c3c(c(O)c1C2=O)C[C@@](O)(C(=O)CO)C[C@@H]3O[C@H]1C[C@H](N)[C@H](O[C@@H]2CCCCO2)[C@H](C)O1	0.4µM	16µM	x	x	x	x
O=c1c2cn[nH]c2nc(SCc2ccc3c(c2)OCCO3)n1-c1ccccc1	n	n	20.6µM	n	n	n
CCOc1ccc(CCNC(=O)CCC(=O)N2CCOc3ccccc32)cc1OCC	n	n	n	n	n	n
O=C(Nc1c(Cl)ccc2nsnc12)c1ccc(Br)o1	x	n	x	x	n	n
Cc1onc(-c2ccccc2Cl)c1C(=O)NCc1nnnn1-c1ccc(F)c(F)c1	x	n	x	x	n	n
Cc1cccc(N2CCN(C(=S)Nc3ccc4nc(N5CCN(C)CC5)cc(C)c4c3)CC2C)c1 (stereo unspecified)	x	x	n	n	u	10µM
COc1ccc(/C=C2\SC(=S)N(CCCC(=O)NNC(=O)c3ccccc3O)C2=O)cc1	u	n	13µM	n	n	n
Cc1c(C(=O)O)c(O)cc2c1C(=O)c1c(O)c([C@@H]3O[C@H](CO)[C@@H](O)[C@H](O)[C@H]3O)c(O)c(O)c1C2=O	n	17.8µM	u	20.6µM	n	n
COc1ccccc1NC1=C(N2CCCCC2)C(=O)c2ccccc2C1=O	u	u	u	n	u	16µM
C=CCn1c(CNc2ccc(C)cc2)nnc1SCC(=O)N/N=C/c1ccc(O)cc1O	20µM	n	x	n	u	n
CN1/C(=C\C(=O)C[n+]2cccc(C(N)=O)c2)C(C)(C)c2ccccc21	n	n	n	n	n	n
CC(C)CNS(=O)(=O)c1cc2c3c(c1)CCC(=O)N3CCC2	x	n	n	n	n	n
SMILES	ATXN2 expr inh	S2 tox	Nrf2 inh	A549 tox	TGFb inhibitor	HepG2 viability
COc1ccc(OC)c(-c2cc(Cl)c3c(c2)CC(CNC(=O)c2cnn4cccnc24)O3)c1 (stereo unspecified)	x	n	x	x	x	x
c1ccc2c(C3=NNC(=NC4CC4)SC3)c[nH]c2c1	17.8µM	n	u	n	n	n
CC(=O)Nc1ccc(NC(=O)COc2cc(O)c3c(c2)OC(C)(C)CC3=O)cc1	n	n	u	n	n	n
O=C(CSc1ccc(F)cc1)Nc1ccc2c(c1)C(=O)NC2=O	x	n	n	n	n	n
Cc1cc(NC(=O)CCC(=O)N(CC(=O)NCC2CCCO2)c2ccc(C(C)C)cc2)no1 (stereo unspecified)	n	u	u	n	n	n
Cc1c(CCC(=O)N2CCC[C@H]2C(=O)O)c(=O)oc2c(C)c3oc4c(c3cc12)CCCC4	n	n	6.5µM	n	n	n
COc1ccc(C[C@H]2CN3C(=NC[C@@H]3Cc3ccc(O)cc3)N2CCNC(=O)c2ccc(C)c(Br)c2)cc1	25µM	x	n	n	u	16µM
CCOC(=O)c1[nH]c(C)c(CCC(=O)N2CCN(c3cccc(C)c3C)CC2)c1C	n	n	x	n	u	n
Oc1cc(NCc2ccc(F)cc2)cc2cccnc12	u	u	u	n	u	11µM
CC(C)C(=O)N(Cc1ccc(F)cc1)Cc1nc2ccccc2c(=O)[nH]1	n	n	n	n	n	20µM
COc1cccc(CNC(=O)C2CCCN(S(=O)(=O)N(C)c3ccc(F)cc3)C2)c1OC (stereo unspecified)	x	x	26µM	n	u	n
COc1ccc(NC(=O)c2cc3c(-c4ccc(OC)c(OC)c4)nn(C)c3s2)cc1OC	n	n	12µM	n	n	n
Cc1ccc(NC(=O)/C=C/c2ccc(S(=O)(=O)N3CCOCC3)cc2)cc1S(=O)(=O)N(C)C	28µM	u	u	n	n	n
CC(=O)Nc1ccc(SCC(=O)c2cc(C)n(-c3ccccc3)c2C)cc1	n	n	u	n	n	n
COc1cccc(/C=C2\CCC(C3CCCC3)C2=O)c1 (stereo unspecified)	n	n	n	n	u	n
COc1ccc(CNC(=O)CN2C(=O)CCSc3ccc(S(=O)(=O)N4CCCC4)cc32)cc1	n	n	n	n	n	n
CCOc1ccc2nc(SCc3ccc(C(=O)OC)o3)[nH]c2c1	n	n	n	n	n	n
CCOc1ccc2nc(N/C(N)=N/C(=S)Nc3cccc(C)c3)nc(C)c2c1	n	n	n	n	n	n
CCN1CCN(C(c2ccc(F)cc2)c2sc3nc(-c4ccco4)nn3c2O)CC1 (stereo unspecified)	n	n	x	n	n	n
Cc1c(C(=O)N(C)Cc2ccc(F)cc2)sc(=O)n1Cc1ccc(Cl)c(Cl)c1	n	n	x	x	u	n
CCOCCCNC(=O)CCn1nc(-c2ccc(Cl)cc2)ccc1=O	x	n	n	n	n	n
CN(CCO)c1cccc2c1S(=O)(=O)N[C@H](Cc1ccccc1)CO2	n	u	x	x	x	x
CCOC(=O)N1CCN(CCC(=O)c2ccc(Cl)cc2)CC1	n	n	n	n	u	n

Assay outcomes from PubChem.
